Measured values published in the supplement of paper PMC3334620.
Over roughly 33,000 sequences, “E-score (-0.5 to 0.5)” has its median near -0.012; the highest 2% begin near 0.29. The entries come from a sample that favours the highest values as a whole.

target: T1, Ybr033w (UniProt P38073); test: PBM E-score (8-mer binding enrichment) (E-score (-0.5 to 0.5)); higher = stronger / more preferred TF binding; details: protein concentration: 200 nM; construct: GST-full length
T1 sequence: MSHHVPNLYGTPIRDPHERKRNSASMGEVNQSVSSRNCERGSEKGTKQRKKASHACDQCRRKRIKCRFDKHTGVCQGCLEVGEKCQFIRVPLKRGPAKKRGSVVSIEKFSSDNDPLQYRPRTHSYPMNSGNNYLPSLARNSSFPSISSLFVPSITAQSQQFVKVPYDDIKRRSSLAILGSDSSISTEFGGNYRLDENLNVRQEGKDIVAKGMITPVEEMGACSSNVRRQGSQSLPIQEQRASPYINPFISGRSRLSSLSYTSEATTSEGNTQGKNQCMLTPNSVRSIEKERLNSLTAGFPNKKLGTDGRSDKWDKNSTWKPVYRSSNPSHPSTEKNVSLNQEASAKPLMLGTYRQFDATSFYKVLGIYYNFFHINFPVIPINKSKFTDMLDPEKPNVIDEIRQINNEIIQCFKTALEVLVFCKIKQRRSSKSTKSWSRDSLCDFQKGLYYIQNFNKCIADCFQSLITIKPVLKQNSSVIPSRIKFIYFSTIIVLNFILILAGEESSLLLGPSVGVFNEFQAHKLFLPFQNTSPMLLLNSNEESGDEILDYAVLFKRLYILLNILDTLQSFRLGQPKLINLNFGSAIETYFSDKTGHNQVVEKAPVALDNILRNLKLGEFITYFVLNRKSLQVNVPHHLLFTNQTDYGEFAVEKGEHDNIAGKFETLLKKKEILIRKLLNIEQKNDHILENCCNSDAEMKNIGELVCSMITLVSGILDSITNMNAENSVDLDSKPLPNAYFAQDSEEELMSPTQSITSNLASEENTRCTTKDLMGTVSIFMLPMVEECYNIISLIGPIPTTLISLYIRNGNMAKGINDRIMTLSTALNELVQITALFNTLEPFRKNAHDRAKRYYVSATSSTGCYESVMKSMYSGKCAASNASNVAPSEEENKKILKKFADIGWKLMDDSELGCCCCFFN
Protocol: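 Universal 'all 10-mer' protein binding microarrays (Agilent AMADID 015681) probed with GST-tagged S. cerevisiae TFs (full-length or DBD) made by in vitro transcription/translation (PURExpress), about 100-200 nM. Bound TF was detected with fluorescent anti-GST. Each ungapped 8-mer (which stands for itself and its reverse complement) is scored by the PBM enrichment score (E-score), a modified Wilcoxon-Mann-Whitney statistic from -0.5 to +0.5, computed with the Universal PBM Analysis Suite. Scale: above 0.35 generally sequence-specific binding.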

In order of rising “PBM E-score” value:
1. CGCCCCCC  -0.434
2. ATGCGTGG  -0.346
3. AGGGGAAG  -0.272
4. CCAGGGCA  -0.266
5. GGTGCACC  -0.253
6. GTGCGACA  -0.235
7. CGTGTGAG  -0.225
8. GACGGTTA  -0.192
9. CACACTGA  -0.19
10. GCCCATCA  -0.178
11. CCTCCAAG  -0.176
12. AGACTGTA  -0.175
13. CTGCCCAC  -0.165
14. CCAGATTC  -0.16
15. GCGCTCTA  -0.159
16. CATAGCTC  -0.153
17. GCTAGGCA  -0.146
18. AGTGGCTG  -0.145
19. CGATCAAC  -0.144
20. GAATCGCC  -0.138
21. GGTTGCAC  -0.131
22. CTTCAGCC  -0.13
23. CGGTTGCA  -0.122
24. CTTAGCTC  -0.12
25. CCGCTAAA  -0.117
26. ACCAGTAT  -0.104
27. AGGTCTGC  -0.104
28. CCAGGAAC  -0.103
29. AACCCAGT  -0.102
30. GCTGCAGA  -0.101
31. TCCCCTCA  -0.098
32. TAAGATAA  -0.0896
33. ATGGGATC  -0.0796
34. CCTGAGCA  -0.075
35. GTGCTGGA  -0.0549
36. CCAAGCTC  -0.0526
37. CAGGTAGG  -0.052
38. CGTTCTAG  -0.0499
39. CTATTCCC  -0.043
40. TCTGTCCA  -0.0429
41. AACGATGG  -0.0425
42. AAAGATAG  -0.0366
43. CCTGCAAC  -0.034
44. AGCTTAGA  -0.0294
45. GTATTCCA  -0.0248
46. GAAGACTC  -0.0221
47. AAAGATCG  -0.0193
48. ACTGCACC  -0.018
49. CCTAACGA  -0.0133
50. AAGTCTAT  -0.00931
51. AATGTCAA  0.00312
52. AACCACAT  0.00349
53. AAGCAACC  0.0073
54. GACGAGTA  0.0188
55. ATTCGAGA  0.023
56. ACAATCCC  0.0235
57. AAACGCGA  0.0304
58. AAAGTTGC  0.0307
59. TCGTCCAA  0.0311
60. CACCCCAG  0.0316
61. ATATTCGG  0.0327
62. AAATTCCC  0.0364
63. CACGAGTA  0.0368
64. AAAGTTGG  0.0498
65. CTATTCAA  0.0501
66. AATCTCAA  0.0508
67. AGATCAAC  0.0509
68. GATGCATC  0.0586
69. CATATTCA  0.0595
70. ACATTCCC  0.0614
71. GATGTCAA  0.0645
72. GTGGATCA  0.0654
73. AAACTTCC  0.068
74. CAAGTTAA  0.068
75. ATGCGACA  0.0689
76. CAGGTGAA  0.0712
77. TGATCAAA  0.076
78. TAACCTCA  0.0768
79. CATAACTC  0.0871
80. CGTTCTTC  0.0897
81. CAAGTTAG  0.0992
82. ATAGATTG  0.107
83. CGTATTAA  0.108
84. AATATGAC  0.109
85. AGATCAAA  0.111
86. ACTATTAG  0.111
87. CATCTCAA  0.119
88. ATTCGAAA  0.12
89. AAAGATAC  0.12
90. CATTTCCG  0.12
91. ATCTTCCC  0.121
92. ACACTCTA  0.121
93. AACACTCA  0.13
94. GGAAATGA  0.133
95. CCTATTAA  0.139
96. AAGAATGC  0.142
97. AAATCGAC  0.142
98. ATATTCTG  0.157
99. GTAATGGA  0.163
100. GACATTAA  0.166
101. TCTATTCA  0.167
102. GAAGATAC  0.17
103. CTATTCCA  0.17
104. AGTTCTTA  0.171
105. AAAGATCA  0.173
106. AGTATTAG  0.174
107. GAATTCAA  0.177
108. TAAGCAAA  0.179
109. ATCCGGGG  0.181
110. CAAGATTA  0.185
111. ATTTCTTA  0.195
112. ATTTCTTG  0.198
113. GCTATTAA  0.201
114. CATATTAG  0.202
115. AAAGATTA  0.203
116. AGTCGACT  0.204
117. AAATTCAG  0.204
118. TAAGTTAA  0.206
119. GTAGATTA  0.216
120. CGCTACTA  0.218
121. TTAGATAA  0.218
122. AACATTAA  0.224
123. AAAGTTAC  0.224
124. AATATTCA  0.226
125. AATATTAG  0.228
126. GTTGCAAA  0.231
127. TAATCTAA  0.236
128. AATATGAG  0.245
129. ATCTTCCA  0.249
130. ACTTGTTC  0.25
131. GATATTAA  0.251
132. TTATTCAA  0.253
133. AAATTCCA  0.258
134. TGTATTAA  0.272
135. AATTTCCT  0.273
136. TATATTGA  0.275
137. ATAGATAA  0.28
138. AATATTAC  0.283
139. AAATTCAA  0.288
140. TCTATTAA  0.292
141. AGTATTAA  0.295
142. TACGAGTA  0.297
143. AAAGTTAG  0.297
144. AAAGATAA  0.299
145. AAAGATCC  0.3
146. ATATTCAA  0.3
147. AGTTCTTC  0.3
148. AAAGTTGT  0.302
149. TATATTCA  0.303
150. AAATTCCG  0.309
151. ATTTCTTC  0.313
152. AATATGAT  0.317
153. TATGTCAA  0.318
154. GAAGATAA  0.319
155. TATCTCAA  0.32
156. AAAGTTAA  0.323
157. TATATTAA  0.324
158. AATTTCCG  0.325
159. ACTATTAA  0.325
160. ATAGATTA  0.329
161. ATATTCCC  0.329
162. GTAGATAA  0.333
163. AATATTAT  0.335
164. TACATTAA  0.345
165. CATATTAA  0.347
166. AATATTAA  0.349
167. GAAGATTA  0.366
168. GGATCAAA  0.367
169. GGATCAAC  0.369
170. ATATTCCA  0.395
171. ATATTCCG  0.428
172. ATCTTCCG  0.438
